# High-throughput results (PubChem)
# USP17 inh: inhibitors of human USP17 deubiquitinase | AID 1645855, 2021 | hit rate 6.5% among 47,000 | purified USP17, Ub-rhodamine cleavage fluorescence, 3 h | inhibition, % at 50 µM | Ubiquitin carboxyl-terminal hydrolase 17-like protein 5 (Homo sapiens), A8MUK1
# USP28 block: inhibitors of human USP28 deubiquitinase; Ubiquitin carboxyl-terminal hydrolase 28 (Homo sapiens), Q96RU2; purified USP28, Ub-rhodamine cleavage fluorescence, 30 min; inhibition, % at 25 µM; hit rate 3% among 47,000
# USP30 block: inhibitors of human USP30 deubiquitinase. inhibition, % at 25 µM. purified USP30, Ub-rhodamine cleavage fluorescence. hit rate 5.3% among 47,000
# Target sequence (Q70CQ3 whole entry, looked up): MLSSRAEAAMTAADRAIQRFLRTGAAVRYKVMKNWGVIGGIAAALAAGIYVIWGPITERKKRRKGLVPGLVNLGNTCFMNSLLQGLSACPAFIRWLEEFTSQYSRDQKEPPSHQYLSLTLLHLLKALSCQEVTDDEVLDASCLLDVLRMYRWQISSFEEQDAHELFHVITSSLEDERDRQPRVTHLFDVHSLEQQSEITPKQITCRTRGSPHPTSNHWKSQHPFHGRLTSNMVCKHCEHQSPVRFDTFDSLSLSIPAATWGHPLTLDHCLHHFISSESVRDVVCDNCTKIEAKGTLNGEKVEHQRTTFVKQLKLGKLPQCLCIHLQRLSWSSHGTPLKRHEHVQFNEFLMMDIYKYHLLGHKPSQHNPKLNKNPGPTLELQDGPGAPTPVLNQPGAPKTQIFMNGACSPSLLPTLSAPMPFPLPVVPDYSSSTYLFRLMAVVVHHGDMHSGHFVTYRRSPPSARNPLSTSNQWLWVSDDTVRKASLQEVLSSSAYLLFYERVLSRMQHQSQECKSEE
# The depositor's hits bear a star; . = no result shown. This is a sample that favours compounds with a hit; in the whole collection about 11% have one here. Cut-off read from the data, not from the text of the source: active = inhibition above about 30%; inactive = the rest.
SMILES,USP17 inh,USP28 block,USP30 block
CCN1CCN(c2ccc(C(=O)OC)cc2NC(=O)c2sc3ccccc3c2Cl)CC1,0.2,0.4,14.6
CC(=O)CSc1nc(C)nc2c1oc1ccccc12,29.0,5.1,0.9
Cc1nc(C(C)C)ncc1C(=O)NCc1ccc2c(c1)OCO2,-16.0,-18.4,-20.4
Cc1cccc(S(=O)(=O)Nc2ccc(-c3nc4ccc(C)cc4s3)cc2)c1,-0.8,-27.9,-175.6
CO[C@H]1C[C@@H]2CC[C@@H](C)[C@@](O)(O2)C(=O)C(=O)N2CCCC[C@H]2C(=O)O[C@@H]([C@H](C)C[C@@H]2CC[C@@H](O)[C@H](OC)C2)CC(=O)[C@H](C)/C=C(\C)[C@@H](O)CC(=O)[C@H](C)C[C@H](C)/C=C/C=C/C=C/1C,8.1,-0.5,-1.8
COCCN1C(=O)c2ccccc2C(C(=O)Nc2ccc3c(c2)OCO3)C12CCCC2 (configuration not stated),45.0*,22.8,8.5
Cc1cc(F)ccc1NC(=O)c1ccc2c(c1)N(S(C)(=O)=O)CC2,.,-5.7,20.7
O=C(c1ncn2c1CNS(=O)(=O)c1ccccc1-2)N1CCCC1,-11.3,-1.7,-14.8
O=C(Cc1cccc2ccccc12)Nc1nc2ccc(Br)cc2s1,-21.5,11.3,-4.7
Cc1cc(=O)n(CC(=O)Nc2ccc(F)cc2C)c(N2CCCCC2)n1,8.0,5.4,20.9
COc1cccc(OC)c1C(=O)Nc1cccc(-c2ccc(N3CCCC3)nn2)c1,36.2*,10.0,5.2
Cc1nc2ccc(NC(=O)c3cccc(C(F)(F)F)c3)cc2nc1C,-16.0,-10.9,-64.2
CCCN1C=NS(=O)(=O)c2cc(C(=O)Nc3ccc(OC)c(Cl)c3)ccc21,50.8*,8.3,19.2
O=C(CSc1cc(N2CCCCC2)ncn1)Nc1ccc2c(c1)OCCO2,-8.6,48.5*,-12.1
COc1ccc(NC(=O)c2ccc(-c3ccc(N4CCOCC4)nn3)cc2)c(OC)c1,-4.3,-4.9,17.9
CCN1CCN(CCNC(=O)c2cc3cn(C(C)C)cc3s2)CC1,2.7,-19.0,-41.8
CCOC(=O)c1cnc(Nc2cc(C(F)(F)F)cc(C(F)(F)F)c2)nc1C(F)(F)F,-0.6,-1.3,5.4
COc1ccc(OC)c(NC(=O)COC(=O)c2ccccc2Nc2ccccc2)c1,26.8,10.7,27.0
Cc1ccccc1OCc1nc2c3cnn(C)c3ncn2n1,17.4,15.0,35.1*
O=S(=O)(Nc1nc2ccccc2nc1NCc1ccc2c(c1)OCO2)c1ccc(F)cc1,-25.0,-40.5,-135.3
O=C(CS(=O)(=O)c1cccc(Cl)c1)Nc1cccc(C(F)(F)F)c1,3.2,.,.
O=C(NC1CCCCCC1)c1ccc(Cn2cnc3ccccc3c2=O)cc1,2.5,14.5,4.8
Cc1ccc(COc2cc(C(=O)NCc3cccs3)c3ccccc3n2)cc1,-12.2,-4.4,5.7
COc1cc(C#N)c(NC(=NCc2ccc(F)cc2)SC)cc1OC,53.4*,35.1*,47.6*
Cc1cc2cc(CCNC(=O)c3ccc(F)cc3)c(=O)[nH]c2cc1C,2.1,7.9,11.4
SMILES,USP17 inh,USP28 block,USP30 block
CC(=O)Nc1ccc(C(=O)NCc2ccccc2F)c(N2CCOCC2)c1,13.4,13.6,-92.7
C#CCNC(=O)C1(Cc2ccccc2-c2cccnc2)CCOCC1,0.3,1.6,-12.8
O=C(NC1CCCCC1)NC1CCN(C(=O)C2CCC2)C1 (configuration not stated),-15.2,.,.
Cc1ccc(C)c(N(CC(=O)Nc2ccc3c(c2)OCCO3)S(=O)(=O)c2ccccc2)c1,10.0,20.4,30.4*
COc1ccc(CCNC(=O)CSc2cn(CCNC(=O)c3ccc(F)cc3)c3ccccc23)cc1OC,49.5*,8.1,67.7*
O=C(CCCc1c[nH]c2ccccc12)Nc1ccc2c(c1)OCCO2,-35.2,74.7*,-20.0
O=C(c1ncccn1)N1CCCC1c1ncc(Cc2ccc(F)cc2)o1 (configuration not stated),9.9,-1.1,1.6
CCc1cc(=O)oc2cc(OCC(=O)NC(c3ccccc3)c3ccccc3)ccc12,3.8,13.9,44.3*
CC1=C(c2ccc(F)cc2)S(=O)(=O)NC1=NCC(=O)Nc1ccc(F)cc1,0.1,-0.9,52.2*
NC(=O)C1CCN(C(=O)c2ccc3c(=O)n(CCc4ccccc4)c(=O)[nH]c3c2)CC1,13.9,-52.0,23.9
O=C(CN1CCN(Cc2nc3scc(-c4ccccc4)c3c(=O)[nH]2)CC1)NC1CC1,-48.7,-29.9,-200.5
CCCCn1c(=O)c(CCC(=O)OCC(=O)Nc2ccc3c(c2)OCCO3)nc2ccccc21,-12.1,61.5*,-3.9
CC(C)N1CC[C@@H]2[C@H]1C(=O)NC[C@H](CCC(=O)N1CCN(c3ccccn3)CC1)N2C,-32.3,41.9*,39.5*
